According to PubChem BioAssay AID720594 (Broad Institute, 2013):
Results with a measured potency or affinity are listed apart. A number with no mark means an inactive call. Active and inactive are the calls of the source.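 How the source made its calls: active means falling ATP light signal with a fitted half-maximal concentration at most twice the highest valid tested dose; inconclusive means flat fit with moderate signal loss, or poor fit; inactive means the rest.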

Assay: HepG2 hepatoma cell cytotoxicity, dose response, cytotoxicity control, CellTiter-Glo luminescence, dry powder, set 3 (AID 720594)
Conditions: HepG2 viability, ATP luminescence, 72 h; series mostly up to 26 µM; activity change, negative = cytotoxicity: at the top concentration

SMILES | activity change, negative = cytotoxicity | outcome
O=C(CSc1ccc(-c2ccccn2)nn1)N1CCCC1 | -17.5% | 
O=C(Nc1nc(-c2ccccn2)cs1)c1ccc(S(=O)(=O)N2CCOCC2)cc1 | -3.41% | 
CC1CCN(S(=O)(=O)c2ccc(C(=O)Nc3nnc(C4CC4)o3)cc2)CC1 | -15.2% | 
O=C(Nc1nnc(C2=COCCO2)o1)c1ccc(S(=O)(=O)N2CCCCC2)cc1 | -11.9% | 
O=C(CSc1n[nH]c(-c2ccccn2)n1)Nc1ccc(Cl)cc1 | -14.9% | 
CCCCC(=O)NC(c1ccco1)c1ccc2cccnc2c1O (centres undefined) | -22.8% | 
O=C(Nc1nnc(-c2ccc(F)cc2)o1)c1ccc(S(=O)(=O)N2CCCCC2)cc1 | -25.7% | 
O=C(Nc1nc(-c2ccncc2)cs1)c1cccc(S(=O)(=O)N2CCOCC2)c1 | -10.9% | 
c1ccc(-c2nc(-c3ccncc3)n[nH]2)nc1 |  | inactive
O=C(Cc1ccccc1)NC(c1ccco1)c1ccc2cccnc2c1O (centres undefined) | -14.6% | 
O=C(CSc1ccc(-c2ccccn2)nn1)Nc1nccs1 | -13.9% | 
Nc1nc(-c2ccccn2)nc(N)c1Cc1ccc(Cl)cc1Cl | 1.32% | 
COC(=O)c1ccc(NC(=O)CSc2ccc(-c3ccccn3)nn2)cc1 | -20.2% | 
CCc1cc2c(=O)[nH]c(-c3ccccn3)nc2s1 | 15.8% | 
O=C(CSc1ccc(-c2ccccn2)nn1)Nc1ccccc1 | -17.6% | 
CC(C)CC(=O)NC(c1cccs1)c1ccc2cccnc2c1O (centres undefined) | 14.7% | 
FC(F)(F)c1cc(-c2nn[nH]n2)cc(C(F)(F)F)c1 | -19.7% | 
Cc1ccc(C(=O)Nc2nc(-c3ccccc3)cs2)o1 | -10.1% | 
Cc1cccc(NC(=O)CSc2ccc(-c3ccccn3)nn2)c1C | 4.57% | 
